# Source: PubChem BioAssay (NCI)
# Compounds without any hit were thinned out: in the full panel of roughly 79,000, 15% have a hit. Values without a mark were called inactive. Active and inactive are the calls of the source. Rule as the data show it: active = growth inhibition above about 70%; inactive = the rest.
# Experiments:
# [1] = NCI Yeast Anticancer Drug Screen. Data for the rad52 strain (AID 147);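 also: 0% = growth of vehicle-treated control cultures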; conditions: S. cerevisiae rad52 mutant growth inhibition, active compounds read high
# How it was run: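 Screen used a yeast mutant impaired in DNA repair. After compound exposure, growth was measured. Values reflect inhibition compared with vehicle-treated cells.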
# [2] = NCI Yeast Anticancer Drug Screen. Data for the rad50EPP+ strain (AID 151);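 also: 0% = growth of vehicle-treated control cultures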; conditions: S. cerevisiae rad50 mutant strain, active compounds read high
# How it was run: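 Exposing the rad50EPP+ strain to each compound, growth was compared with vehicle-only cultures to give inhibition.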
# [3] = NCI Yeast Anticancer Drug Screen. Data for the mgt1 strain (AID 153); conditions: S. cerevisiae mgt1 mutant growth inhibition, active compounds read high
# How it was run: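 Genetically defined yeast (mgt1) treated with compound; inhibition of growth expressed against vehicle-treated controls.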
# [4] = NCI Yeast Anticancer Drug Screen. Data for the rad50 strain (AID 155);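 also: 0% = growth of vehicle-only cultures of the same strain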; conditions: S. cerevisiae rad50 strain growth inhibition, active compounds read high
# How it was run: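 Growth of the mutant yeast was measured after compound exposure and referenced to vehicle-treated cultures.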
# [5] = NCI Yeast Anticancer Drug Screen. Data for the mec2-1 strain (AID 157); conditions: S. cerevisiae mec2-1 strain, active compounds read high
# How it was run: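 Readout is yeast growth inhibition, normalised to vehicle-treated controls, in the mec2-1 strain exposed to compound.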
# [6] = NCI Yeast Anticancer Drug Screen. Data for the rad14 strain (AID 159);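 also: 0% = growth of vehicle-treated control cultures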; conditions: S. cerevisiae rad14 strain growth inhibition, active compounds read high
# How it was run: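 Here, inhibition of yeast growth was measured after compound exposure, using a strain with a genetic defect in DNA damage repair and vehicle-treated cultures as the reference.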
# [7] = NCI Yeast Anticancer Drug Screen. Data for the sgs1 mgt1 strain (AID 161);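 also: 0% = growth of cultures given vehicle only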; conditions: S. cerevisiae sgs1 mgt1 strain, active compounds read high
# How it was run: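 Growth of a repair-deficient yeast mutant was monitored after compound treatment and expressed as inhibition relative to vehicle-treated cultures.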
# [8] = NCI Yeast Anticancer Drug Screen. Data for the CLN2oe strain (AID 163);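 also: 0% = growth of vehicle-only control cultures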; conditions: S. cerevisiae CLN2oe strain, active compounds read high
# How it was run: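 Values reflect how much compound exposure reduced yeast growth, referenced to vehicle-exposed cells. Assay organism is a strain with a defined genetic change affecting cell-cycle control.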
# [9] = NCI Yeast Anticancer Drug Screen. Data for the cln2 rad14 strain (AID 165);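 also: 0% = growth equal to vehicle treated cultures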; conditions: S. cerevisiae cln2 rad14 strain, active compounds read high
# How it was run: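 Relative to vehicle controls, growth inhibition of compound-treated cln2 rad14 yeast was recorded.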
# [10] = NCI Yeast Anticancer Drug Screen. Data for the bub3 strain (AID 167); conditions: S. cerevisiae bub3 mutant strain, active compounds read high
# How it was run: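 Whole-cell yeast assay. The mutant strain was incubated with compounds, and growth inhibition was determined by comparison with vehicle-treated cells.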
# [11] = NCI Yeast Anticancer Drug Screen. Data for the wt2 strain (AID 169);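 also: 0% = growth of vehicle-treated yeast cultures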; conditions: S. cerevisiae wt2 strain growth inhibition, active compounds read high
# How it was run: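 Values express reduction in yeast growth under compound treatment, referenced to vehicle-treated cells.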
# [12] = NCI Yeast Anticancer Drug Screen. Data for the mlh1 strain (AID 171);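 also: 0% = growth of vehicle-treated control cultures of the same strain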; conditions: S. cerevisiae mlh1 strain growth inhibition, active compounds read high
# How it was run: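 Steps: expose the defined-mutant yeast strain to compound; expose a parallel culture to vehicle; measure growth; express compound effect as inhibition relative to the vehicle culture.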
# [13] = NCI Yeast Anticancer Drug Screen. Data for the sgs1 strain (AID 173);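 also: 0% = growth of vehicle-only control cultures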; conditions: S. cerevisiae sgs1 mutant, active compounds read high
# How it was run: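 Treat defined-mutant yeast with compound; measure growth; calculate inhibition relative to vehicle-treated cells.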
# [14] = NCI Yeast Anticancer Drug Screen. Data for the mlh1 rad18 strain (AID 175); conditions: S. cerevisiae mlh1 rad18 strain growth inhibition, active compounds read high
# How it was run: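 Test agents were incubated with a yeast strain of defined genotype (DNA damage repair defect). Inhibition of growth was derived by comparison with vehicle-exposed cultures.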
# [15] = NCI Yeast Anticancer Drug Screen. Data for the rad18 strain (AID 177); conditions: S. cerevisiae rad18 mutant growth inhibition, active compounds read high
# How it was run: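 A genetically defined yeast mutant impaired in DNA damage repair was treated with test compounds, then its growth was measured against cultures receiving vehicle alone.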
# [16] = at 5.0 µM (retest, dose inferred, filed as 0.5)
# [17] = at 50.0 µM (retest, dose inferred, filed as 5.0)
structure (smiles),measurement,setting,value
Cc1ccc2nc3sc(=O)sc3nc2c1,growth inhibition,[1]; at 1.2 µM,48%
same,growth inhibition,[1]; at 3.7 µM,66%
same,growth inhibition,[1]; at 11.0 µM,99% (active)
same,growth inhibition,[1]; at 33.0 µM,98% (active)
same,growth inhibition,[1]; at 100.0 µM,96% (active)
same,growth inhibition,[2]; at 1.2 µM,26%
same,growth inhibition,[2]; at 3.7 µM,49%
same,growth inhibition,[2]; at 11.0 µM,79% (active)
same,growth inhibition,[2]; at 33.0 µM,96% (active)
same,growth inhibition,[2]; at 100.0 µM,95% (active)
same,growth inhibition,[3]; at 1.2 µM,22%
same,growth inhibition,[3]; at 3.7 µM,40%
same,growth inhibition,[3]; at 11.0 µM,96% (active)
same,growth inhibition,[3]; at 33.0 µM,98% (active)
same,growth inhibition,[3]; at 100.0 µM,98% (active)
same,growth inhibition,[4]; at 1.2 µM,13%
same,growth inhibition,[4]; at 3.7 µM,27%
same,growth inhibition,[4]; [16],27%
same,growth inhibition,[4]; at 11.0 µM,96% (active)
same,growth inhibition,[4]; at 33.0 µM,97% (active)
same,growth inhibition,[4]; [17],92% (active)
same,growth inhibition,[4]; at 50.0 µM,97% (active)
same,growth inhibition,[4]; at 100.0 µM,96% (active)
same,growth inhibition,[5]; at 1.2 µM,16%
same,growth inhibition,[5]; at 3.7 µM,37%
same,growth inhibition,[5]; [16],-7%
same,growth inhibition,[5]; at 11.0 µM,98% (active)
same,growth inhibition,[5]; at 33.0 µM,98% (active)
same,growth inhibition,[5]; [17],97% (active)
same,growth inhibition,[5]; at 50.0 µM,93.8% (active)
same,growth inhibition,[5]; at 100.0 µM,97% (active)
same,growth inhibition,[6]; at 1.2 µM,14%
same,growth inhibition,[6]; at 3.7 µM,33%
same,growth inhibition,[6]; at 11.0 µM,99% (active)
same,growth inhibition,[6]; at 33.0 µM,98% (active)
same,growth inhibition,[6]; at 100.0 µM,97% (active)
same,growth inhibition,[7]; [16],13%
same,growth inhibition,[7]; [17],94% (active)
same,growth inhibition,[7]; at 50.0 µM,98.1% (active)
same,growth inhibition,[8]; at 1.2 µM,-15%
same,growth inhibition,[8]; at 3.7 µM,7%
same,growth inhibition,[8]; at 11.0 µM,37%
same,growth inhibition,[8]; at 33.0 µM,94% (active)
same,growth inhibition,[8]; at 100.0 µM,97% (active)
same,growth inhibition,[9]; [16],30%
same,growth inhibition,[9]; [17],89% (active)
same,growth inhibition,[9]; at 50.0 µM,92% (active)
same,growth inhibition,[10]; at 1.2 µM,-2%
same,growth inhibition,[10]; at 3.7 µM,14%
same,growth inhibition,[10]; [16],59%
same,growth inhibition,[10]; at 11.0 µM,52%
same,growth inhibition,[10]; at 33.0 µM,97% (active)
same,growth inhibition,[10]; [17],91% (active)
same,growth inhibition,[10]; at 50.0 µM,97% (active)
same,growth inhibition,[10]; at 100.0 µM,95% (active)
same,growth inhibition,[11]; at 1.2 µM,11%
same,growth inhibition,[11]; at 3.7 µM,34%
same,growth inhibition,[11]; at 11.0 µM,95% (active)
same,growth inhibition,[11]; at 33.0 µM,98% (active)
same,growth inhibition,[11]; at 100.0 µM,97% (active)
same,growth inhibition,[12]; at 1.2 µM,27%
same,growth inhibition,[12]; at 3.7 µM,50%
same,growth inhibition,[12]; at 11.0 µM,98% (active)
same,growth inhibition,[12]; at 33.0 µM,98% (active)
same,growth inhibition,[12]; at 100.0 µM,95% (active)
same,growth inhibition,[13]; at 1.2 µM,42%
same,growth inhibition,[13]; at 3.7 µM,68%
same,growth inhibition,[13]; at 11.0 µM,97% (active)
same,growth inhibition,[13]; at 33.0 µM,97% (active)
same,growth inhibition,[13]; at 100.0 µM,96% (active)
same,growth inhibition,[14]; [16],38%
same,growth inhibition,[14]; [17],91% (active)
same,growth inhibition,[14]; at 50.0 µM,96.2% (active)
same,growth inhibition,[15]; at 1.2 µM,29%
same,growth inhibition,[15]; at 3.7 µM,56%
same,growth inhibition,[15]; at 11.0 µM,99% (active)
same,growth inhibition,[15]; at 33.0 µM,98% (active)
same,growth inhibition,[15]; at 100.0 µM,97% (active)
